From PubChem BioAssay
MCF10A rereplic: inducers of DNA re-replication in MCF 10A breast cells | MCF 10A DNA re-replication, Hoechst nuclear intensity, 48 h | Potency, µM (series often up to 46.1 µM), without a hit: at the highest dose activity, positive = re-replication, actives largely listed as activators | 350,000 compounds, 2.9% hits | AID 624296; note: % of control where 0% means no effect; nearly all actives have a fitted effect of over 50% in size
KB-V1 cytotox: KB-V1 MDR subline cytotoxicity; 400,000 compounds, 3.4% hits; AID 1347076; KB-V1 MDR cells viability, CellTiter-Glo, 72 h; Potency, µM (doses to about 46.1 µM), usual class: cytotoxic; note: % is set by controls: 0 for no effect and ±100 for the full control effect; nearly all actives have a fitted effect of over 60% in size
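In this primary screen, KB-V1 cells overexpressing P-gp are incubated with library compounds (lowest to highest concentration) for 72 h at 37 degrees C before a luminescent ATP viability read.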
KB-3-1 tox: kills parental KB-3-1 adenocarcinoma cells; KB-3-1 viability, CellTiter-Glo ATP luminescence, 72 h; Potency, µM (top dose mostly 46.1 µM), most hits filed as cytotoxic; 400,000 compounds, 1.4% hits; AID 1347075; note: % is set by controls: 0 for no effect and ±100 for the full control effect; nearly all actives have a fitted effect of over 60% in size
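Using CellTiter-Glo luminescence, growth of non-resistant KB-3-1 adenocarcinoma cells is assessed 72 h after pin-tool compound addition at 37 °C. Normalized responses across the concentration series yield fitted curves.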
SW480 rereplic: inducers of DNA re-replication in SW480 colon cancer cells. SW480 DNA re-replication, Hoechst DNA content imaging, 48 h. 340,000 compounds, 1.8% hits. Potency, µM (top dose mostly 46.1 µM), for inactives: at the highest dose re-replication activation, usual class: activators; note: % of control where 0% means no effect; nearly all actives have a fitted effect of over 55% in size
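Hoechst fluorescence of nuclei (405 nm excitation, 500-530 nm emission) measured by plate-scanning imager after 48 hr compound exposure at 37 C; re-replication scored as increased number of nuclei with elevated intensity.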
HT1080 IDH1KD tx: HT-1080 IDH1 knockdown cell toxicity (counter line); HT-1080 IDH1 knockdown viability, ATP luminescence, 48 h; Potency, µM (doses to about 46.1 µM), inactives show at the highest dose activity, negative = toxicity, usual class: cytotoxic; 360,000 compounds, 2% hits;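 note: 0% = DMSO wells and -100% = cell-free medium wells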
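After a 2 h attachment period, IDH1KD HT-1080 cells took pin-transferred compound for 48 h at 37 °C; ATP-based luminescence after 10 min room-temperature reagent incubation reported viability.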
HT1080-NT tox: kills 2HG-producing HT-1080-NT fibrosarcoma cells; HT-1080-NT fibrosarcoma viability, CellTiter-Glo ATP luminescence, 48 h; Potency, µM (titrated, usually from 46.1 µM), for the others: at the highest dose activity, negative = less viability, usual class: cytotoxic; 360,000 compounds, 1.6% hits; AID 686970;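 note: NT is the 2HG producing partner of a matched IDH1 knockdown line; 0% = DMSO-treated cells and -100% = media-only wells without cells; nearly all actives have a fitted effect of over 55% in size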
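Toxicity toward the 2HG-producing NT line was scored as %Activity, normalised to DMSO and no-cell wells, from CellTiter-Glo luminescence after 48 hours' treatment.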
An asterisk follows results filed as active. Hits are enriched below; roughly 8% of the tested compounds scored in any of these assays. Calls come from the whole dose curve; as a rule, active = well fitted curve in the direction sought with a large enough effect; inconclusive = small, poorly fitted or top-dose-only effect, or another doubt; inactive = no such curve, though single readings can be large; an effect the other way counts as inactive or inconclusive. Potency is the fitted concentration of half-maximal effect.

What do the screens show for `Cc1sc2ncnc(SCc3ccco3)c2c1C`?
MCF10A rereplic: 15µM*; KB-V1 cytotox: inactive; KB-3-1 tox: inactive; SW480 rereplic: -3%; HT1080 IDH1KD tx: -6%; HT1080-NT tox: 0%

How did O=C(/C(=C/O)N=Nc1ccccc1)c1ccc(Cl)cc1 do in these assays?
MCF10A rereplic: inconclusive; KB-V1 cytotox: inconclusive; KB-3-1 tox: inactive; SW480 rereplic: 1%; HT1080 IDH1KD tx: 18µM*; HT1080-NT tox: 16µM*

What do the screens show for `CC1(C)NC(=O)N(CCCCOc2ccc(Cl)cc2)C1=O`?
MCF10A rereplic: 13%; KB-V1 cytotox: inactive; KB-3-1 tox: inactive; SW480 rereplic: 7%; HT1080 IDH1KD tx: 1%; HT1080-NT tox: -5%

Results for c1ccc(C(Nc2cccnc2)c2ccccc2)cc1 ?
MCF10A rereplic: 1%; KB-V1 cytotox: 21µM*; KB-3-1 tox: inactive; SW480 rereplic: 1%; HT1080 IDH1KD tx: 13%; HT1080-NT tox: 13%

How did COc1ccccc1CNC(=O)CSc1nnc(C)c2c(C)n(-c3ccccc3)nc12 do in these assays?
KB-V1 cytotox: inactive; KB-3-1 tox: inactive

What do the screens show for `Cc1cccc(OCCNc2cc(N3CCN(CCO)CC3)ccc2[N+](=O)[O-])c1`?
MCF10A rereplic: 3%; KB-V1 cytotox: 18µM*; KB-3-1 tox: inactive; SW480 rereplic: inconclusive; HT1080 IDH1KD tx: -9%; HT1080-NT tox: -4%

Results for N#CC1=C(N)NC(SCC(=O)c2ccc(Br)cc2)=C(C#N)C12CCCCC2 ?
MCF10A rereplic: inconclusive; KB-V1 cytotox: 16µM*; KB-3-1 tox: inconclusive; SW480 rereplic: inconclusive; HT1080 IDH1KD tx: -29%; HT1080-NT tox: -6%

What do the screens show for `COc1cc(NC(=O)c2ccccc2)c(OC)cc1NC(=O)Cc1ccc(Br)cc1`?
MCF10A rereplic: 12µM*; KB-V1 cytotox: inactive; KB-3-1 tox: inactive; SW480 rereplic: inconclusive; HT1080 IDH1KD tx: -2%; HT1080-NT tox: 1%

What do the screens show for `CC1=NN(C(N)=S)C(=O)C1N=Nc1c(Cl)cc([N+](=O)[O-])cc1Cl` (stereo not drawn)?
MCF10A rereplic: 19%; KB-V1 cytotox: inconclusive; KB-3-1 tox: inactive; SW480 rereplic: -3%; HT1080 IDH1KD tx: -21%; HT1080-NT tox: -19%

What do the screens show for `CC(=O)Nc1c(Br)cc2c(c1Br)Cc1cc([N+](=O)[O-])ccc1-2`?
MCF10A rereplic: inconclusive; KB-V1 cytotox: inconclusive; KB-3-1 tox: inactive; SW480 rereplic: 4.1µM*; HT1080 IDH1KD tx: 0%; HT1080-NT tox: -14%

What do the screens show for `COc1ccc(/C=N\NC(=O)c2cc3c(ccc4ccccc43)o2)cc1O`?
MCF10A rereplic: 12µM*; KB-V1 cytotox: inactive; KB-3-1 tox: inconclusive; SW480 rereplic: inconclusive; HT1080 IDH1KD tx: 4.6µM*; HT1080-NT tox: inconclusive

What do the screens show for `O=C(Nc1ccc(S(=O)(=O)N2CCCC2)cc1)c1ccc(OCC2CCCO2)cc1` (stereo not drawn)?
MCF10A rereplic: 14%; KB-V1 cytotox: inconclusive; KB-3-1 tox: 21µM*; SW480 rereplic: -2%; HT1080 IDH1KD tx: inconclusive; HT1080-NT tox: inconclusive

Results for Cc1ccc(S(=O)(=O)CC(=O)Nc2cc(C)on2)cc1 ?
MCF10A rereplic: inconclusive; KB-V1 cytotox: inactive; KB-3-1 tox: inactive; SW480 rereplic: -2%; HT1080 IDH1KD tx: 8%; HT1080-NT tox: -1%

What do the screens show for `CCOc1ccc(C(=O)Nc2nc3ccccc3[nH]2)cc1OCC`?
MCF10A rereplic: 18%; KB-V1 cytotox: 5.2µM*; KB-3-1 tox: inconclusive; SW480 rereplic: 2%; HT1080 IDH1KD tx: -28%; HT1080-NT tox: inconclusive

Results for CCC1=NN(C(=O)c2cccc(Br)c2)C(O)(c2ccc(Br)cc2)C1 (stereo not drawn) ?
MCF10A rereplic: inconclusive; KB-V1 cytotox: inconclusive; KB-3-1 tox: inconclusive; SW480 rereplic: 24%; HT1080 IDH1KD tx: 18µM*; HT1080-NT tox: inconclusive

Results for COc1ccc(C(=O)NC2CCCCCC2)cc1S(=O)(=O)N1CCCc2ccccc21 ?
MCF10A rereplic: -3%; KB-V1 cytotox: inactive; KB-3-1 tox: inconclusive; SW480 rereplic: 20%; HT1080 IDH1KD tx: 5%; HT1080-NT tox: 14%

Results for COCCCNC(=O)Cn1c(=O)n(-c2ccc(C)c(C)c2)c(=O)c2c3c(sc21)CCCCC3 ?
KB-V1 cytotox: inactive; KB-3-1 tox: inactive

How did O=C(Nc1ccccc1C(F)(F)F)c1ccc(CN2CCC(Cc3ccccc3)CC2)cc1 do in these assays?
MCF10A rereplic: 22%; KB-V1 cytotox: inconclusive; KB-3-1 tox: inconclusive; SW480 rereplic: inconclusive; HT1080 IDH1KD tx: 23µM*; HT1080-NT tox: 16µM*

Results for O=C(Nc1ccccc1C(=O)NCCCN1CCOCC1)c1ccccc1 ?
MCF10A rereplic: -2%; KB-V1 cytotox: inconclusive; KB-3-1 tox: inactive; SW480 rereplic: -7%; HT1080 IDH1KD tx: 12%; HT1080-NT tox: 15%

How did Cc1ccc(C(=O)N/C(=C/c2cccs2)C(=O)N2CCCCCC2)cc1 do in these assays?
MCF10A rereplic: -4%; KB-V1 cytotox: inactive; KB-3-1 tox: inactive; SW480 rereplic: 1%; HT1080 IDH1KD tx: -1%; HT1080-NT tox: 2%

How did COc1ccc(CC(=O)c2cc(OC)c(OC)cc2CC(=O)O)cc1OC do in these assays?
MCF10A rereplic: -14%; KB-V1 cytotox: inactive; KB-3-1 tox: inactive; SW480 rereplic: -12%; HT1080 IDH1KD tx: 6%; HT1080-NT tox: 3%

What do the screens show for `Cc1ccc2nc(Cl)nc(-c3ccccc3)c2c1`?
MCF10A rereplic: 4%; KB-V1 cytotox: inconclusive; KB-3-1 tox: inactive; SW480 rereplic: -4%; HT1080 IDH1KD tx: -20%; HT1080-NT tox: -15%

How did CC(C)N(CCNC(=O)COc1ccc2oc3c(c2c1)CCCC3)C(C)C do in these assays?
MCF10A rereplic: -1%; KB-V1 cytotox: inactive; KB-3-1 tox: inactive; SW480 rereplic: inconclusive; HT1080 IDH1KD tx: inconclusive; HT1080-NT tox: -21%

What do the screens show for `CCCc1nc2c3ccccc3ccn2c1Cc1ccc(OC)cc1C`?
KB-V1 cytotox: inactive; KB-3-1 tox: inactive; HT1080 IDH1KD tx: inconclusive; HT1080-NT tox: -28%

Results for O=C(COC(=O)CC1CC2CCC1C2)NCc1ccccc1 (stereo not drawn) ?
MCF10A rereplic: -1%; KB-V1 cytotox: inactive; KB-3-1 tox: inactive; SW480 rereplic: 2%; HT1080 IDH1KD tx: -5%; HT1080-NT tox: -5%

Results for Cc1ccc2c(c1)N(C(=O)CCC(=O)NC1CCC(C)CC1)CCO2 (stereo not drawn) ?
MCF10A rereplic: 1%; KB-V1 cytotox: inactive; KB-3-1 tox: inactive; SW480 rereplic: -2%; HT1080 IDH1KD tx: 7%; HT1080-NT tox: inconclusive
